# Biological target: Solute carrier family 2, facilitated glucose transporter member 1 (Homo sapiens) (UniProt P11166)
# Assay: ST_JUDE_LEISH: Cytotoxicity at 2uM final concentration against transgenic Leishmania Mexicana promastigotes LmGLUT1 that are glucose transport deficient and complemented with the human glucose transporter GLUT1. Activity is measured by DNA content using SYBR green in vitro
# Type: functional
# Solute carrier family 2, facilitated glucose transporter member 1 (Homo sapiens), sequence (P11166 whole entry): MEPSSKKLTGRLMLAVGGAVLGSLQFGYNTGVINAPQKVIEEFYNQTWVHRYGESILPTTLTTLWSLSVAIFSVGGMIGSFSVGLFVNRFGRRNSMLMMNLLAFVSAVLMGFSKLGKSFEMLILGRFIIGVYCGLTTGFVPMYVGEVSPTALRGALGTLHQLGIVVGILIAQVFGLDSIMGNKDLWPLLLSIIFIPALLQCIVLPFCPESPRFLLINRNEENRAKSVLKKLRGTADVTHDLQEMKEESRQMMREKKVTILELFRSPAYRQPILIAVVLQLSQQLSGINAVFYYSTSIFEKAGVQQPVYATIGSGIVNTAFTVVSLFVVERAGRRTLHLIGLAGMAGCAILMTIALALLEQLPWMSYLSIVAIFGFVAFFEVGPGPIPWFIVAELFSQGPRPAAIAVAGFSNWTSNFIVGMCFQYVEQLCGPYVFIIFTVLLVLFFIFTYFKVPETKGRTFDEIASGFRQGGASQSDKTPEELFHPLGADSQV
row,SMILES,inhibition [%]
1,O=C(Cc1cccc(Cl)c1)Nc1cccc(-c2c[nH]c3nc(Nc4cccc(O)c4)ncc23)c1,0.33
2,COc1ccccc1-c1cccc2c(NC(=O)Nc3ccc4nccc(N5CCN(C)CC5)c4c3)ccnc12,1.85
3,Cn1nccc1C(=O)NCCNCc1ccc(-c2cccc(-c3nc4cc(C(F)(F)F)ccc4[nH]3)c2)cc1,0.63
4,Cc1ccc(NC(=O)c2cc(Br)cc(N3CCCN(C)CC3)c2)cc1F,-0.54
5,N=C(N)Nc1cccc(NC(=O)Nc2cccc(NC(=N)N)c2)c1,6.92
6,Clc1cc(Br)ccc1-c1ccc(CNCC2CCNCC2)o1,0.75
7,Cc1ccc(Nc2nc(N)c3ccccc3n2)cc1,22
8,Brc1ccc(Nc2ccnc3cc(-c4nccs4)ccc23)cc1Oc1ccnc2cc(-c3nccs3)ccc12,1.77
9,COc1ccc(Nc2ncc3c(-c4cccc(NC(=O)c5ccc(N)cc5)c4)c[nH]c3n2)cc1OC,9.74
10,COc1ccc2[nH]ccc(=NN=CC=Cc3ccccc3)c2c1,-0.13
11,Cc1cc(=O)c(-c2ccc(Oc3ccc(OC(F)(F)F)cc3)cc2)c(C)[nH]1,-0.98
12,CC(C)(C)c1ccc(NC(=O)c2ccc(CN3CCCN(Cc4cccc(C#N)c4)CC3)cc2)cc1,6.54
13,COc1cccc(C(=O)NC(c2ccc(Cl)cc2Cl)c2cc(Cl)c3cccnc3c2O)c1 (stereo not given),0.8
14,N#Cc1ccccc1C(=O)N(Cc1cncn1Cc1cccc(F)c1)CC1CC1,6.38
15,CN1CCC(C(=O)N(Cc2ccc(-c3ccc(CNCCc4ccc(S(C)(=O)=O)cc4)cn3)cc2)C2Cc3ccccc3C2)CC1,0.67
16,CN(C)c1ccc2c(c1)Sc1cc(N(C)C)ccc1N2C(=O)c1cccc(C(=O)O)c1,-1.08
17,COc1cc2nc(N(C)C)nc(Nc3ccc4c(cnn4Cc4ccccc4)c3)c2cc1OC,-0.58
18,COc1ccc(-c2cccc(NC(=O)c3ccc(F)cc3)c2)cc1CN1CCCN(C)CC1,11.2
19,CC1CN(c2cnn(Cc3cccc(NC(=O)Nc4ccc(F)cc4[N+](=O)[O-])c3)c(=O)c2Cl)CC(C)N1 (stereo not given),-2.05
20,Clc1cc(Nc2ncnc3sc(C#C[C@H]4CCCN4)cc23)ccc1OCc1cccnc1Cl,3.83

row,SMILES,inhibition [%]
1,CCN(c1ccc(O)c(CN2CCCCC2)c1)c1ccc([N+](=O)[O-])cn1,2.79
2,O=C(c1cccc(-c2ccc(-c3nc4cc(C(F)(F)F)ccc4[nH]3)cc2)c1)N1CCCCC1CN1CCC(O)C1 (stereo not given),0.99
3,CC(C(=O)Nc1ccc(Br)cc1Br)N1CCN(C(=O)c2ccco2)CC1 (stereo not given),-0.66
4,O=C(O)/C=C/c1cccc(F)c1F,1.29
5,O=C(Nc1ccc(-c2ccccc2)c(OCCN2CCNCC2)c1)c1ccc(-c2ccc(Cl)cc2)cc1,3.89
6,COc1cc2c(cc1OC)CN(CCc1ccc(NC(=O)c3cc4cc(OC(F)(F)F)ccc4[nH]3)cc1)CC2,3.34
7,CC(=O)N1N=C(c2ccccc2)Sc2c1nc(-c1ccc(Cl)cc1)n2C(C)=O,1.37
8,CC(=O)N(C)c1cccc(C(=O)Nc2ccc(-c3cccc(-c4nc5cccc(C)c5[nH]4)c3)cc2)c1,2.19
9,CC(C)c1ccc(CN2CCC(CNC(=O)c3cc(-c4ccccc4F)cs3)C2)cc1 (stereo not given),4.5
10,CC(CNc1nc(NCC(c2ccccc2)c2ccccc2)c2nc[nH]c2n1)c1ccccc1 (stereo not given),3.92
11,COc1ccc(CNC2CCN(C)CC2)cc1-c1ccc(S(=O)(=O)NCCc2ccccn2)c(C)c1,4.11
12,CCOc1cc(C)ccc1NC1CCN(CCCCNC(=O)c2ccc(NC(=O)c3ccc(Cl)cc3)cc2)CC1,-0.53
13,Oc1ccc2[nH]cc(C3CCN(CCCCCCCCCN4CCC(c5c[nH]c6ccc(O)cc56)CC4)CC3)c2c1,-1.57
14,Cc1nc(-c2cccc(NCc3ccccc3)c2)[nH]c1C,6.94
15,O=C(NC1CC1)c1ccc(N2CCC(Cc3ccccc3)CC2)nc1,3.46
16,CCOc1ccc2nc3cc([N+](=O)[O-])ccc3c(N)c2c1,6.85
17,CCOc1ccc(OCC)c(N2CCN(CCCCNC(=O)c3ccc(NC(=O)c4ccc(Cl)cc4)cc3)CC2)c1,3.44
18,O=[N+]([O-])c1cccc(/C=N/Nc2ccnc3cc(F)ccc23)c1,1.98
19,CCCCOc1c(CNCCCCCCNCc2ccc3ccccc3c2OCCCC)ccc2ccccc12,99.5
20,CCC(CN1C(=N)NC(c2ccccc2)(c2ccccc2)C1=O)c1ccccc1 (stereo not given),-0.75

# Biological target: Hexose transporter 1 (Plasmodium falciparum) (UniProt O97467)
# Assay: ST_JUDE_LEISH: Cytotoxicity at 2uM final concentration against transgenic Leishmania Mexicana promastigotes LmPfHT that are glucose transport deficient and complemented with the Plasmodium falciparum hexose transporter. Activity is measured by DNA content using SYBR green in vitro
# Type: functional
row,SMILES,inhibition [%]
1,O=C(Cc1cccc(Cl)c1)Nc1cccc(-c2c[nH]c3nc(Nc4cccc(O)c4)ncc23)c1,0.22
2,COc1ccccc1-c1cccc2c(NC(=O)Nc3ccc4nccc(N5CCN(C)CC5)c4c3)ccnc12,2.74
3,Cn1nccc1C(=O)NCCNCc1ccc(-c2cccc(-c3nc4cc(C(F)(F)F)ccc4[nH]3)c2)cc1,1.93
4,Cc1ccc(NC(=O)c2cc(Br)cc(N3CCCN(C)CC3)c2)cc1F,0.36
5,N=C(N)Nc1cccc(NC(=O)Nc2cccc(NC(=N)N)c2)c1,4.83
6,Clc1cc(Br)ccc1-c1ccc(CNCC2CCNCC2)o1,-0.1
7,Cc1ccc(Nc2nc(N)c3ccccc3n2)cc1,17.5
8,Brc1ccc(Nc2ccnc3cc(-c4nccs4)ccc23)cc1Oc1ccnc2cc(-c3nccs3)ccc12,2.1
9,COc1ccc(Nc2ncc3c(-c4cccc(NC(=O)c5ccc(N)cc5)c4)c[nH]c3n2)cc1OC,8.84
10,COc1ccc2[nH]ccc(=NN=CC=Cc3ccccc3)c2c1,2.19
11,Cc1cc(=O)c(-c2ccc(Oc3ccc(OC(F)(F)F)cc3)cc2)c(C)[nH]1,-0.47
12,CC(C)(C)c1ccc(NC(=O)c2ccc(CN3CCCN(Cc4cccc(C#N)c4)CC3)cc2)cc1,7.31
13,COc1cccc(C(=O)NC(c2ccc(Cl)cc2Cl)c2cc(Cl)c3cccnc3c2O)c1 (stereo not given),-0.13
14,N#Cc1ccccc1C(=O)N(Cc1cncn1Cc1cccc(F)c1)CC1CC1,10.2
15,CN1CCC(C(=O)N(Cc2ccc(-c3ccc(CNCCc4ccc(S(C)(=O)=O)cc4)cn3)cc2)C2Cc3ccccc3C2)CC1,-0.29
16,CN(C)c1ccc2c(c1)Sc1cc(N(C)C)ccc1N2C(=O)c1cccc(C(=O)O)c1,-0.19
17,COc1cc2nc(N(C)C)nc(Nc3ccc4c(cnn4Cc4ccccc4)c3)c2cc1OC,-0.17
18,COc1ccc(-c2cccc(NC(=O)c3ccc(F)cc3)c2)cc1CN1CCCN(C)CC1,9.38
19,CC1CN(c2cnn(Cc3cccc(NC(=O)Nc4ccc(F)cc4[N+](=O)[O-])c3)c(=O)c2Cl)CC(C)N1 (stereo not given),1.66
20,Clc1cc(Nc2ncnc3sc(C#C[C@H]4CCCN4)cc23)ccc1OCc1cccnc1Cl,4.71

row,SMILES,inhibition [%]
1,CCN(c1ccc(O)c(CN2CCCCC2)c1)c1ccc([N+](=O)[O-])cn1,1.08
2,O=C(c1cccc(-c2ccc(-c3nc4cc(C(F)(F)F)ccc4[nH]3)cc2)c1)N1CCCCC1CN1CCC(O)C1 (stereo not given),1.44
3,CC(C(=O)Nc1ccc(Br)cc1Br)N1CCN(C(=O)c2ccco2)CC1 (stereo not given),1.36
4,O=C(O)/C=C/c1cccc(F)c1F,1.5
5,O=C(Nc1ccc(-c2ccccc2)c(OCCN2CCNCC2)c1)c1ccc(-c2ccc(Cl)cc2)cc1,5.96
6,COc1cc2c(cc1OC)CN(CCc1ccc(NC(=O)c3cc4cc(OC(F)(F)F)ccc4[nH]3)cc1)CC2,3.67
7,CC(=O)N1N=C(c2ccccc2)Sc2c1nc(-c1ccc(Cl)cc1)n2C(C)=O,1.41
8,CC(=O)N(C)c1cccc(C(=O)Nc2ccc(-c3cccc(-c4nc5cccc(C)c5[nH]4)c3)cc2)c1,1.06
9,CC(C)c1ccc(CN2CCC(CNC(=O)c3cc(-c4ccccc4F)cs3)C2)cc1 (stereo not given),4.88
10,CC(CNc1nc(NCC(c2ccccc2)c2ccccc2)c2nc[nH]c2n1)c1ccccc1 (stereo not given),5
11,COc1ccc(CNC2CCN(C)CC2)cc1-c1ccc(S(=O)(=O)NCCc2ccccn2)c(C)c1,1.98
12,CCOc1cc(C)ccc1NC1CCN(CCCCNC(=O)c2ccc(NC(=O)c3ccc(Cl)cc3)cc2)CC1,1.56
13,Oc1ccc2[nH]cc(C3CCN(CCCCCCCCCN4CCC(c5c[nH]c6ccc(O)cc56)CC4)CC3)c2c1,-1.31
14,Cc1nc(-c2cccc(NCc3ccccc3)c2)[nH]c1C,7.04
15,O=C(NC1CC1)c1ccc(N2CCC(Cc3ccccc3)CC2)nc1,4.8
16,CCOc1ccc2nc3cc([N+](=O)[O-])ccc3c(N)c2c1,7.59
17,CCOc1ccc(OCC)c(N2CCN(CCCCNC(=O)c3ccc(NC(=O)c4ccc(Cl)cc4)cc3)CC2)c1,3.28
18,O=[N+]([O-])c1cccc(/C=N/Nc2ccnc3cc(F)ccc23)c1,2.39
19,CCCCOc1c(CNCCCCCCNCc2ccc3ccccc3c2OCCCC)ccc2ccccc12,49.1
20,CCC(CN1C(=N)NC(c2ccccc2)(c2ccccc2)C1=O)c1ccccc1 (stereo not given),-2.3
